The nature of assay [1]: Viability qHTS for spleen associated tyrosine kinase inhibitor (SYKi) naive MV4-11 cells (AID 1963823). Also: nearly all actives have a fitted effect of over 40% in size. The procedure, abridged: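 qHTS, SYK inhibitor-naive MV4-11; 500 cells/well; 72 hr compound exposure, 37 C; CellTiter-Glo added, 10 min RT; luminescence read.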
A general note: In qHTS, concentration-response curves come from the screen itself.

The nature of assay [2]: Viability qHTS for spleen associated tyrosine kinase inhibitor (SYKi) drug resistant MV4-11 cells (AID 1963824). Also: nearly all actives have a fitted effect of over 35% in size. In outline:
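CellTiter-Glo luminescence, read 10 min after reagent addition, reports viability after a 72 hr compound exposure. Cells are an MV4-11 line made resistant to SYK inhibition, seeded at 500 per well onto compound-containing plates.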

Assay [3] in a line: Quantitative highthroughput screen to assess conditional lethalithy of NOMO1 cells grown in RPMI1640 with untreated serum (RPMI+s) (AID 1963876). Also: nearly all actives have a fitted effect of over 35% in size.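 As to Viability: 100% = DMSO wells and 0% = empty wells without cells.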 In outline:
(§1)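 Each medium arm—HPLM with 10% dialyzed FBS, or RPMI1640 with 5 mM glucose and 10% untreated or dialyzed FBS—was screened against an 11-point, 3-fold compound titration for 48 h at 37 °C, with CellTiter-Glo luminescence as endpoint.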

Assay [4] is described as follows: Quantitative highthroughput screen to assess conditional lethalithy of NOMO1 cells grown in RPMI1640 with dialyzed fetal bovine serum (RPMI+ds) (AID 1963877). Also: nearly all actives have a fitted effect of over 30% in size.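 As to Viability: series mostly up to about 46 µM; 100% = DMSO control wells and 0% = empty wells.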 In outline: as §1
Assay [5] can be described thus: Quantitative highthroughput screen to assess conditional lethalithy of NOMO1 cells grown in Human Plasma-Like Medium with dialyzed fetal bovine serum (HPLM+ds) (AID 1963878). Also: nearly all actives have a fitted effect of over 35% in size.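 As to Viability: 100% = DMSO wells and 0% = empty wells on each plate.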 The procedure, abridged:
as §1

A short description of assay [6]: Quantitative highthroughput screen to assess conditional lethalithy of P12 Ichikawa cells grown in Human Plasma-Like Medium with dialyzed fetal bovine serum (HPLM+ds) (AID 1963879). Also: nearly all actives have a fitted effect of over 35% in size. As to Viability: series mostly up to about 46 µM. The note with it: Potency: viability. In outline:
as §1

Assay [7] in a line: Quantitative highthroughput screen to assess conditional lethalithy of P12 Ichikawa cells grown in RPMI1640 with dialyzed fetal bovine serum (RPMI+ds) (AID 1963880). Also: nearly all actives have a fitted effect of over 35% in size.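 As to Viability: 100% = DMSO wells and 0% = empty wells on each plate.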 Conditions: Potency: P12-Ichikawa viability. The procedure, abridged: as §1
The nature of assay [8]: Quantitative highthroughput screen to assess conditional lethalithy of P12 Ichikawa cells grown in RPMI1640 with untreated serum (RPMI+s) (AID 1963881). Also: nearly all actives have a fitted effect of over 35% in size.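 As to Viability: series mostly up to about 46 µM; 100% = DMSO wells and 0% = empty wells without cells.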 The note with it: Potency: viability. The procedure, abridged: as §1
The nature of assay [9]: Quantitative highthroughput screen to assess conditional lethalithy of SEM cells grown in Human Plasma-Like Medium with dialyzed fetal bovine serum (HPLM+ds) (AID 1963882). Also: nearly all actives have a fitted effect of over 35% in size. As to Viability: series mostly up to about 46 µM. The procedure, abridged:
as §1

Assay [10] can be described thus: Quantitative highthroughput screen to assess conditional lethalithy of SEM cells grown in RPMI1640 with unreated serum (RPMI+s) (AID 1963883). Also: nearly all actives have a fitted effect of over 35% in size.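 As to Viability: 100% = DMSO wells and 0% = empty wells without cells.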 The procedure, abridged:
as §1

A short description of assay [11]: Quantitative highthroughput screen to assess conditional lethalithy of SEM cells grown in RPMI1640 with dialyzed fetal bovine serum (RPMI+ds) (AID 1963884). Also: nearly all actives have a fitted effect of over 35% in size.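 As to Viability: series mostly up to about 46 µM; 100% = DMSO control wells and 0% = empty wells without cells.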 The procedure, abridged:
as §1

Assay [12] can be described thus: Cellular viability qHTS for adrenocortical cancer (ACC) cell line SW-13 (AID 1963989). Also: nearly all actives have a fitted effect of over 65% in size.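 As to activity (max response): cells grown in serum-free medium with ITS supplement; % is scaled to controls: 0 for no effect and ±100 for the full control effect.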 The note with it: SW-13 ACC cells viability, CellTiter-Glo, 48 h; activity (max response): active compounds read low. The procedure, abridged:
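Compound titrations (up to 46 uM final, in DMSO) were applied to SW-13 cells for 48 h at 37C/5% CO2. Reading used CellTiter-Glo after 20 min at room temperature; fitted curves yielded IC50 and efficacy.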

The nature of assay [13]: Cellular viability qHTS for adrenocortical cancer (ACC) cell line NCI-H295R (AID 1963990). Also: nearly all actives have a fitted effect of over 60% in size. The procedure, abridged:
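Readout: CellTiter-Glo luminescence, 20 min RT. Exposure: 48 h, 37C/5% CO2. Cells: NCI-H295R, ITS-DMEM serum-free. Range: up to 46 uM. Analysis: 4PL fit, IC50 plus efficacy.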

Where “and” joins values, the source holds several entries; their conditions need not be identical. Equal entries are not always repeated. Results filed as inconclusive are left out. Unmarked numbers belong to inactive results. Calls of active or inactive are those of the source. Calls follow the shape of the dose curve; as a rule, active = well fitted curve in the direction sought with a large enough effect; inconclusive = small, poorly fitted or top-dose-only effect, or another doubt; inactive = no such curve, though single readings can be large; an effect the other way counts as inactive or inconclusive.
Potency is read from the fitted curve at half-maximal effect.

Consider `CN(C1CCc2c(c3ccccc3n2CC(=O)O)C1)S(=O)(=O)c1ccc(F)cc1` (stereo not given), for which the Potency result in assay [1], in assay [2] and in assay [9] was “inactive” each time. Also, the Potency in assay [3] is 7.43 µM (active); in [4], 7.43 µM (active); in assay [5], 5.9 µM (active); in assay [6] it was 8.33 µM (active); in assay [7] it was 14.8 µM (active); in assay [8], 9.35 µM (active).

Turning to `O=C(c1ccc(Nc2nccc(-c3cc4ccccc4s3)n2)cc1)N1CCC(N2CCCC2)CC1`, the Potency in assay [1] is 920 nM (active) and 468 nM (active); in assay [2], 1.64 µM (active) and 731 nM (active); in [3], 26.4 µM (active); in [4], 26.4 µM (active); in assay [5], 13.2 µM (active); in [6] it was 18.7 µM (active). The Potency is 16.6 µM (active) in [7]; 23.5 µM (active) in [8]; 7430 nM (active) in [9]; 9350 nM (active) in assay [10]; 9350 nM (active) in assay [11]; 6.31 µM (active) in assay [12]. Further, in assay [13], the Potency is 5.62 µM (active).

With `OCCCNc1cc(-c2ccnc(Nc3cccc(Cl)c3)n2)ccn1`, the Potency was 82 nM (active) and 83.3 nM (active) in assay [1]; 58 nM (active) and 66.1 nM (active) in assay [2]; 0.187 µM (active) in assay [3]; 0.209 µM (active) in assay [4]; 0.235 µM (active) in assay [5]; 0.662 µM (active) in assay [6]. For the same compound, the Potency in assay [7] is 0.469 µM (active); in assay [8], 0.526 µM (active); in [9] it was 166 nM (active); in [10], 235 nM (active); in assay [11] it was 209 nM (active); in assay [12], 0.447 µM (active). In [13], the Potency was 0.316 µM (active).

Take `C=C1CC[C@]2(C(=O)O[C@@H]3O[C@H](CO)[C@@H](O)[C@H](O)[C@H]3O)CC[C@]3(C)C(=CCC4[C@@]5(C)C[C@H](O)[C@@H](O[C@@H]6O[C@H](C(=O)O)[C@@H](O)[C@H](O)[C@H]6O)[C@](C)(C=O)C5CC[C@]43C)C2C1` (stereo not given in full): the viability (% of control) in assay [1] was 68.2% [at 9.25 µM]. Besides, in [2], the viability, % of control is 87.9% [at 9.25 µM].

With `Cc1ccnc(NS(=O)(=O)c2ccc(NC(=O)Nc3ccc(S(=O)(=O)Nc4nccc(C)n4)cc3)cc2)n1`, the Potency entry in assay [1], in assay [2] and in assay [13] was “inactive” in each case. Further, the Potency was 0.296 µM (active) in [3]; 0.469 µM (active) in assay [4]; 0.118 µM (active) in assay [5]; 0.264 µM (active) in assay [6]; 0.332 µM (active) in assay [7]; 0.469 µM (active) in assay [8]. Besides, the Potency in assay [9] was 187 nM (active); in assay [10], 83.3 nM (active); in assay [11], 105 nM (active). For the same compound, the activity (max response) in [12] was -24.6%.

Take `Cc1nc(C(=O)NCC(=O)O)c(O)c2ccc(Oc3ccccc3)cc12`: the Potency entry in [1], in assay [2], in assay [3], in assay [4], in assay [5] and in assay [6] was “inactive” throughout. The Potency result in assay [7], in [8], in assay [9], in assay [10] and in [11] was “inactive” each time. The activity (max response) in [12] is 0.299%.

Take `CC(C)C[C@H](NC(=O)[C@H](Cc1ccccc1)NC(=O)c1cnccn1)B(O)O`: the Potency in assay [1] was 13.2 nM (active); in assay [2], 9.4 nM (active) and 11.8 nM (active); in [3] it was 0.0469 µM (active); in assay [4], 0.0469 µM (active); in [5], 0.0469 µM (active); in [6], 0.0372 µM (active). Moreover, the Potency in [7] is 0.0372 µM (active); in assay [8], 0.0372 µM (active); in assay [9], 20.9 nM (active); in [10] it was 18.7 nM (active); in assay [11], 16.6 nM (active); in assay [12] it was 20.6 nM (active) and 79.4 nM (active). Moreover, in [13], the Potency was 8.2 nM (active) and 35.5 nM (active).

On to `CCCCNc1cc(C(=O)O)cc(S(N)(=O)=O)c1Oc1ccccc1`, for which the Potency entry in assay [1], in assay [2], in assay [3], in assay [4], in [5] and in assay [6] was “inactive” in each case. The Potency entry in assay [7], in [8], in [9], in assay [10], in [11] and in [13] was “inactive” throughout. Further, in assay [12], the activity (max response) was 16.2% and -1.57%.

`COc1nc(C)cnc1NS(=O)(=O)c1cccnc1-c1ccc(-c2nnco2)cc1`: the Potency result in assay [1], in [2], in [3], in assay [4], in [5] and in assay [6] was “inactive” each time. The Potency result in assay [7], in assay [8], in assay [9], in [10], in [11] and in assay [13] was “inactive” in each case. Moreover, the activity (max response) in assay [12] is 3.93%.

In the case of `CC(C)[C@H](O)C(=O)N[C@@H](C)C(=O)N[C@@H]1C(=O)N(C)CCc2ccccc21`, the Potency entry in assay [1], in assay [2], in assay [3], in assay [4], in [5] and in assay [6] was “inactive” in each case. For the same compound, the Potency result in assay [7], in assay [8], in [9], in assay [10], in [11] and in assay [13] was “inactive” each time. In addition, the activity (max response) in assay [12] was 8.71%.

On to `CN1c2cc(O)c(N=NC(N)=O)cc2CC1S(=O)(=O)O` (stereo not given), for which the Potency result in assay [1], in [2], in assay [3], in assay [4], in assay [5] and in [6] was “inactive” in each case. In addition, the Potency entry in assay [7], in assay [8], in [9], in assay [10], in assay [11] and in assay [13] was “inactive” in each case. For the same compound, the activity (max response) in assay [12] was 12.8%.

Consider `COCCOC(=O)C1=C(C)NC2=C(C(=O)CC(c3ccccc3OC)C2)C1c1cccc(O)c1` (stereo not given), for which the Potency was 2.95 µM (active) and 4.11 µM (active) in [1]; 2.35 µM (active) and 5.8 µM (active) in assay [2]. The Potency result in assay [3] and in [4] was “inactive” in each case.

Regarding `CCOc1ccccc1OCCNC(C)Cc1ccc(OC)c(S(N)(=O)=O)c1` (stereo not given), the Potency entry in assay [1], in assay [2], in [3], in assay [4], in [5] and in assay [6] was “inactive” in each case. Besides, the Potency entry in [7], in assay [8], in assay [9], in [10] and in [11] was “inactive” in each case.

In the case of `COc1cccc2c1C(=O)c1c(O)c3c(c(O)c1C2=O)C[C@@](O)(C(=O)CO)C[C@@H]3O[C@H]1C[C@H](N)[C@@H](O)[C@H](C)O1`, the Potency in [1] is 66.1 nM (active); in assay [2], 52.5 nM (active); in assay [3] it was 2.96 µM (active); in assay [4] it was 2.96 µM (active); in [5], 3.32 µM (active); in [6] it was 2.96 µM (active). Further, the Potency in assay [7] was 2.96 µM (active); in assay [8], 2.96 µM (active); in assay [9], 2640 nM (active); in [10], 1480 nM (active); in assay [11] it was 2640 nM (active); in [12] it was 1.12 µM (active). Besides, the Potency in assay [13] was 8.91 µM (active).

Values taken from PubChem BioAssay (NCATS).
